# Only some compounds are listed: those with a hit (about 6% of all), similar ones and a draw of the others.
# DRD3 antagonist = D3 dopamine receptor (human) antagonism | D3R cells, DiscoveRx beta-arrestin luminescence, antagonist mode; stronger effect = lower value | max response, negative = inhibition, % | 360,000 tested, 2.5% active; in the data active means max response below about -50%; further: on the % scale 0 is the no-effect control and ±100 the full control effect
#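 Cells plated overnight at 1500 cells/well, then exposed to library compounds with dopamine controls for 90 minutes at 37 degrees C. DiscoveRx reagent added for 30–60 minutes at room temperature; luminescence read, quantitative HTS format.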
# D1 potentiator = human D1 dopamine receptor positive modulation; P21728; HEK293 TREx D1 cells, calcium flux, dopamine EC20 potentiation; potentiation, % at 10 µM; 360,000 tested, 0.036% active; AID 504651; in the data active means potentiation above about 30%; further: 0% is about no effect
# Target sequence (P21728 whole entry, looked up): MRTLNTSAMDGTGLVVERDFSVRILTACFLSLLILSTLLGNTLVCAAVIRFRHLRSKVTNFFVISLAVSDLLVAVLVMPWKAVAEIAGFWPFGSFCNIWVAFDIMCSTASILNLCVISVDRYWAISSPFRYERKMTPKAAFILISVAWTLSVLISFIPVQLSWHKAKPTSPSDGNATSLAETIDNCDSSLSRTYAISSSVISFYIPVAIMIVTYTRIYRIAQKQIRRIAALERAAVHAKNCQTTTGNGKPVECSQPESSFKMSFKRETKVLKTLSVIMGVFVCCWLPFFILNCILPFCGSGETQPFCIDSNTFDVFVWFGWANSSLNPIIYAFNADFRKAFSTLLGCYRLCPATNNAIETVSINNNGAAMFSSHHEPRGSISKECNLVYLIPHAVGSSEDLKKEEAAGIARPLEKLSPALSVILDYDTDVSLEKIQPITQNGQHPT
# D3 ag = activates the human D3 dopamine receptor. P35462. D3R DiscoveRx beta-arrestin cells, luminescence, 90 min. max activation, %. 410,000 tested, 0.58% active. AID 652048; in the data active means max activation above about 30%; further: 0% is about no effect
#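 Agonist mode: compounds and dopamine controls were applied to plated cells for 90 min at 37 degrees C after an overnight attachment at 1500 cells/well. Luminescent read-out followed 30 - 60 minutes at room temperature with DiscoveRx detection reagent.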
# D1 ag = agonists of human D1 dopamine receptor | activation, % at 2 µM | 360,000 tested, 1% active | AID 504660 | HEK293 T-REx D1 cells, calcium flux, agonist mode | P21728; in the data active means activation above about 30%; further: 0% is about no effect
#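 Inducible HEK293 T-REx D1 cells, force-coupled to calcium signalling, were plated at 4000 cells/well with tetracycline and held overnight at 30 C. After no-wash calcium dye loading, compound-evoked calcium rise over 180 s flagged agonists.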
# D1 antagonist = human D1 dopamine receptor antagonism; P21728; HEK293 TREx D1 cells, calcium flux, dopamine EC80; stronger effect = lower value; activity change, negative = inhibition, % at 10 µM; 360,000 tested, 3.2% active; AID 504652; in the data active means activity change below about -30%; further: on the % scale 0 is the no-effect control and ±100 the full control effect
#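 Calcium flux readout: force-coupled, inducible Hek293 Trex D1 line, cells induced overnight at 30 C with tetracycline, dye-loaded 30–90 min at RT. Antagonism scored against EC80 dopamine challenge given 180 s after compound.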
# * hit, by the source's call; ? = inconclusive; nt = not tested or not shown.
SMILES,DRD3 antagonist,D1 potentiator,D3 ag,D1 ag,D1 antagonist
CCCCn1c(CN2CCN(c3cccc(Cl)c3)CC2)nc2c1c(=O)n(C)c(=O)n2C,0,19,2,6,-31*
Brc1ccc2c(c1)CN1CCCC1=N2,-50*,-2,-7,2,-14
CNC(=O)c1cc(Oc2ccc(NC(=O)c3[nH]c(-c4ccccc4)c4c3C(=O)N(C)C4=O)cc2)ccn1,-17,nt,-2,nt,nt
COc1ccc(CN2CCC(C(=O)NC(C)c3cccc4ccccc34)CC2)cc1 (centres undefined),?,nt,-10,nt,nt
O=C(/C=C/c1ccccc1)N1CCN(CCN2C(=O)c3cccc4cccc(c34)C2=O)CC1,-96*,-4,-16,-1,-13
CC(C)(C)OC(=O)C[C@@H]1C/C=C\C[C@@H](CC(=O)NCCO)C(=O)NC[C@@H](c2ccccc2)OC1=O,-63*,nt,-7,nt,nt
Cc1ccc(S(=O)(=O)N2CCN(CCOc3cccc(C)c3)CC2)cc1,-55*,9,-16,7,-5
Cc1nnsc1C(=O)Oc1ccc(Cl)cc1,nt,0,0,0,3
CCNc1nc(NCC)n2c(SC(C(=O)Nc3cc(C)ccc3OC)c3ccccc3)nnc2n1 (centres undefined),16,15,-3,-1,0
Cc1onc(-c2c(F)cccc2Cl)c1C(=O)O/N=C(\N)c1ccc([N+](=O)[O-])o1,8,-1,33*,0,0
CCOC(=O)C1=C(O)/C(=C\c2cc(C)n(-c3ccccc3F)c2C)N=C1C,-14,-4,-4,4,0
CN(Cc1ccc(C(C)(C)C)cc1)C(=O)c1ccc2c(c1)OCO2,-12,-3,0,10,-15
C=CCNc1nc(Nc2ccc(-c3nc4ccccc4o3)cc2)nc(N2CCOCC2)n1,8,2,33*,0,-3
CC(=O)Nc1ccc(Nc2nc(Cl)nc(Nc3ccc(NC(C)=O)cc3)n2)cc1,-24,0,-2,4,-36*
CCCCCCc1cc2cc(-c3nnc(-c4cc(OC)c(OC)c(OC)c4)o3)c(=O)oc2cc1O,17,6,3,0,4
Cn1nc(C(=O)NC2CCCCC2)c2c1-c1ccccc1S(=O)(=O)C2,-14,0,1,2,4
COc1ccc(CC(=O)c2ccc(OC)c(OC)c2C)cc1OC,20,0,11,18,-34*
O=C(Nc1ccccc1C(=O)O)c1ccc(NC(=O)c2ccc(Br)o2)cc1,44,-3,115*,2,-4
CCCCC(=O)NC1(C(F)(F)F)C(=O)Nc2c1c(=O)[nH]c(=O)n2-c1ccc(F)cc1 (centres undefined),nt,0,-3,4,-14
COc1ccc(F)cc1-c1cc(NC(C)=O)c2ncc(-c3cccc(C(F)(F)F)c3)n2c1,10,nt,3,nt,nt
Cc1cc(C)cc(Nc2cc(=O)n(C3CCCCC3)c(=O)[nH]2)c1,-3,-4,-2,17,-16
COCCN=c1scc(-c2ccco2)n1/N=C/c1ccc(O)c(O)c1O,19,-6,117*,3,4
COC(/C=C/Nc1ccc(Cl)cc1)=C(C#N)C#N,7,-7,-2,4,-31*
COc1cc(NS(=O)(=O)c2cccc3nsnc23)c(C(=O)O)cc1OC,-83*,-8,-4,3,1
COc1ccc2oc(=O)c(C(=O)NCc3ccco3)cc2c1,-25,0,-11,2,-1
SMILES,DRD3 antagonist,D1 potentiator,D3 ag,D1 ag,D1 antagonist
Cc1nc(C)c(N)c(=O)[nH]1,5,-6,1,3,0
CC1(C(=O)NCc2cccnc2)Cc2c(-c3cccc(C(F)(F)F)c3)ccnc2O1 (centres undefined),10,nt,-6,nt,nt
CCCS(=O)(=O)N1CCN(Cc2ccccc2OCC)CC1,?,2,-5,5,0
COc1ccc(CCNC(=O)c2cc(-c3ccccn3)nc3ccccc23)cc1,5,-4,1,0,-35*
CC(C)(Cc1cc(CC(C)(C)C(=O)O)cc(C(C)(C)C)c1)C(=O)O,19,-1,0,2,1
CCNC(=S)Nc1ccc2c(c1)oc1ccccc12,2,nt,0,nt,nt
Cc1c(-c2cccc(NC(=O)Nc3ccccc3)c2)nc2ncccn12,nt,1,-4,1,-56*
CCN(CC)CCOC(=O)C(Cc1ccco1)Cc1cccc2ccccc12 (centres undefined),?,nt,-20,nt,nt
COc1ccc(OC)c(S(=O)(=O)NC2CCCCNC2=O)c1 (centres undefined),4,-3,-2,4,-7
Cn1cnc([N+](=O)[O-])c1S(=O)(=O)c1ccc(Cl)cc1,-68*,-8,-25,10,-13
O=C1Nc2c(Cl)cc(Cl)cc2C1=O,-93*,nt,-12,nt,nt
COc1ccc(N2C(=O)NC(NS(=O)(=O)c3ccccc3)(C(F)(F)F)C2=O)cc1 (centres undefined),-1,-1,-1,3,21
O=C(Nc1cccc(O)c1)c1ccc(S(=O)(=O)N2CCCCCC2)cc1,-13,0,-2,0,-8
CC(=O)N1CCN(C(=O)c2cc(C)nc3ccccc23)CC1,-15,0,-4,2,11
Cc1ccc(C(C)C)c(OCCCN2C(=O)NC(C)(C)C2=O)c1,-4,-2,0,0,5
Cn1c(/C(C#N)=C/c2ccc(O)cc2)nc2ccccc21,1,0,3,2,-2
O=C(CSc1nc2c([nH]c3ccccc32)c(=O)n1-c1ccccc1)NCC1CCCO1 (centres undefined),-84*,4,-23,0,10
O=C(/C=C/c1ccc2c(c1)OCO2)NCCS(=O)(=O)N1CCN(c2ccccc2)CC1,-12,nt,-3,nt,nt
COc1cccc(OCc2cc(C(=O)N3CCC(c4ccncc4)CC3)no2)c1,23,-11,22,14,-36*
Cc1ccc(CC(=O)Nc2ccc([N+](=O)[O-])cc2C)cc1,0,-5,4,11,-41*
Cc1ccc(-n2cccn2)c(CN2CCCC(C(=O)c3sccc3C)C2)c1 (centres undefined),-76*,-6,-14,3,-24
N=c1c2c(n(Cc3ccc(F)cc3)c3c1CCC3)CCCC2,1,-9,-3,3,-30*
CCCCCCc1cc2cc(S(=O)(=O)c3ccc(F)cc3)c(=O)oc2cc1O,12,-4,49*,23,-13
Cc1ccc(-c2cc(C(=O)NCc3cccs3)no2)cc1,-11,-8,0,4,-6

# Bioassay records from PubChem.
